Laboratory results taken from PubChem BioAssay AID1259415 (National Center for Advancing Translational Sciences (NCATS), 2018).
Out of some 410,000 compounds screened, about 18,000 (4.4%) were called active. Inconclusive results (about 7%) are left out. For the sample, actives were picked, then their nearest neighbours and some compounds at random. A number with no mark means an inactive call. Cut-off read from the data, not from the text of the source: active = activity change below about -60%; inconclusive = no clear call, values can overlap the other calls; inactive = above about -39%.

Test: qHTS Assay for inhibitors of the human cytomegalovirus (HCMV)
Conditions: HFF cells, HCMV-luciferase reporter, 72 h; at 57.5 µM; hits give low values
Procedure, shortened: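 Two compound doses tested in HFFs infected with HCMV-luciferase, MOI 1 PFU/cell, 72 h at 37C. Lysate luminescence read with OneGlo; data normalized against buffer-only and 10uM Salinomycin inhibitor controls.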
% is set by controls: 0 for no effect and ±100 for the full control effect.

Structure (SMILES)	activity change, negative = inhibition
CCc1nnc(SCc2c(F)cccc2Cl)c2cc3sccc3n12	-67.2% (active)
O=C(CSc1ncc(S(=O)(=O)c2ccc(Br)cc2)c(=O)[nH]1)Nc1ccc2c(c1)OCCO2	3.97%
COC(=O)[C@@]1(Cc2ccc(OC)cc2)[C@H]2c3cc(C(=O)N4CCCC4)n(Cc4ccc(OC(F)(F)F)cc4)c3C[C@H]2CN1C(=O)c1ccccc1	-18.9%
Cc1cccc(CNC(=O)c2cnc3sc(N4CCCCC4)nn3c2=O)c1	27.1%
O=C(CSc1ncnc2scc(-c3ccccc3)c12)NCc1ccc2c(c1)OCO2	-73.8% (active)
O=C(CCc1nnc2ccc(NCCCN3CCCC3=O)nn12)NCc1ccccc1Cl	0% (active)
Cc1cc(C(=O)COc2ccccc2[N+](=O)[O-])c(C)n1-c1cccc(S(=O)(=O)N2CCOCC2)c1	-89.3% (active)
COc1ccc(/C=N/Nc2ccccc2C(=O)O)cc1	-64.5% (active)
CC(=O)N1CCc2cc(Br)cc(S(=O)(=O)CCC(=O)NCCc3ccc(Cl)cc3)c21	-23.8%
CCOc1ccc(S(=O)(=O)Nc2ccc3oc4c(c3c2)CC(C)CC4)cc1 (configuration not stated)	33.8%
COc1ccc(CCn2c(O)c(C=NCCCn3ccnc3)c(=O)[nH]c2=O)cc1OC	-107% (active)
Cc1cc(C(=O)Nc2cccc(C(F)(F)F)c2)c2c(C)nn(-c3cccc(F)c3)c2n1	-98.1% (active)
COc1ccc(Cn2c(=O)c3oc4ccccc4c3n(CC(=O)Nc3ccc(F)cc3F)c2=O)cc1	6.84%
COc1ccc(Cl)cc1NC(=O)CCn1c(=O)c2cccn2c2ccccc21	4.3%
COc1ccc(NC(=O)c2cc(=O)[nH]c3ccccc23)cc1S(=O)(=O)N1CCOCC1	9.13%
COc1ccccc1CC1(C)C(=O)Nc2ccc(OC(F)(F)F)cc21 (configuration not stated)	-18.7%
CCOC(=O)C1CCN(C(=O)COc2cccc3ccccc23)CC1	-33.6%
COc1ccc(S(=O)(=O)NNC(=O)Nc2ccc(C)cc2)c(OC)c1	-7.23%
Nc1cc(N)nc(SCC(=O)Nc2cccc(S(=O)(=O)N3CCCCC3)c2)n1	-9.15%
COc1cc(-c2noc(-c3ccc(N4CCCC4)c([N+](=O)[O-])c3)n2)cc(OC)c1OC	-6.79%
CCN(CC(=O)Nc1c(F)cccc1F)C(=O)c1ccc(S(=O)(=O)N2CCCCC2)cc1	-16.4%
NC(=O)c1ncc(C(F)(F)F)cc1Oc1ccc(F)cc1	0.451%

Structure (SMILES)	activity change, negative = inhibition
O=c1n(Cc2cccc(C(F)(F)F)c2)c2ccccc2c2nc(-c3ccccc3)nn12	26.8%
O=C(NCC1CCCCC1)NCC1CCCCC1	-74.2% (active)
O=C(CC(NCc1cccnc1)C(=O)O)Nc1ccc(O)cc1 (configuration not stated)	5.47%
O=C(CN1CCN(Cc2ccc(Cl)cc2)C1=O)NCc1ccc(F)cc1	-24.9%
CC(C)(C)c1ccc(OCC(=O)N2CCC(c3nc4ccccc4s3)CC2)cc1	4.7%
COc1nc(OC)nc(N(C)CCO)n1	-12.6%
O=C1CCCCC1C(=O)c1ccccc1 (configuration not stated)	7.64%
COc1ccc(C)cc1NC(=O)CN1c2cccc3cccc(c23)S1(=O)=O	-63.9% (active)
O=C(CSc1ccccc1F)NC1CCS(=O)(=O)C1 (configuration not stated)	-105% (active)
COc1ccccc1N1CCN(c2ncnc3onc(-c4cccc(Cl)c4)c23)CC1	10.1%
O=C1N=C(N2CCOCC2)S/C1=C\C=C/c1ccccc1	-102% (active)
Cc1cccc(Cn2cccc(C(=O)Nc3ccc4c(c3)OCCO4)c2=O)c1	-12.1%
COc1ccccc1-c1noc(CSc2nnc(-c3ccccc3)n2-c2ccc(C)c(C)c2)n1	4.88%
CCS(=O)(=O)N1CCN(C(=O)c2cccs2)CC1	14.1%
CCN1CCN(C(=O)CN(C)S(=O)(=O)c2ccc3ccccc3c2)CC1	-9.61%
COc1cc(OC)cc(-c2cc3ccc(F)cc3cn2)c1	59.6%
COc1ccccc1NC(=O)c1oc2ccccc2c1NC(=O)COc1ccccc1OC	2.62%
COc1ccc(N2CCN(S(=O)(=O)c3cc(Br)cnc3N)CC2)cc1	19.7%
Cc1ccc(OCC(=O)OCc2cc(=O)n3nc(C4CC4)sc3n2)cc1	-34%
O=C(Cc1ccccc1)N1CCN(C2CCCCCC2)CC1	31.1%
Cc1c(NC(=O)c2c([N+](=O)[O-])cnn2C)c(=O)n(-c2ccccc2)n1C	7.76%
C=CCNC(=O)c1cc2nc(C3CC3)cc(C(F)F)n2n1	37.6%

Structure (SMILES)	activity change, negative = inhibition
CC(C)N1C(=O)N(c2ccccc2)C(C)(O)CC1(C)C (configuration not stated)	-26.6%
CCC(=O)N1CCc2cc(S(=O)(=O)NC(C(=O)Nc3ccc(C(C)=O)cc3)C(C)C)ccc21 (configuration not stated)	7.35%
O=C(CSc1nnc(-c2cccs2)n1Cc1ccccc1)N1CCc2ccccc2C1	-10.6%
CC1Cc2ccccc2N1CC(=O)Nc1ccc(S(N)(=O)=O)cc1 (configuration not stated)	-32.9%
Cc1nc(SCC(=O)N2CCN(c3ccccc3)CC2)[nH]c(=O)c1C	17.7%
Cc1ccc(-c2ccc(CCC(=O)O)n2-c2ccc(C(N)=O)cc2)cc1	15%
O=C(/C=C/c1ccccc1)N1CCN(Cc2cc(=O)n3nc(-c4ccccc4F)sc3n2)CC1	34.4%
CCN(CCCNC(=O)c1cc(Nc2ccc(OC)cc2)nc2ccccc12)c1cccc(C)c1	-61.5% (active)
CCC(=O)/C=C1\Sc2ccccc2N1CC	-68.7% (active)
O=[N+]([O-])c1ccc(N/N=C2/CCCCC2c2ccccn2)c([N+](=O)[O-])c1 (configuration not stated)	4.73%
O=C(CSc1n[nH]c(-c2ccccc2)n1)N1CCCCC1	61.5%
CNc1ccc(-c2nc(-c3ccco3)no2)cc1[N+](=O)[O-]	102%
CCOC(=O)c1cc(-c2ccccc2)n(CCC(=O)Nc2ccccc2CC)c1C	30.9%
COc1ccc(C)cc1Nc1nc2ccccc2c2nnc(C)n12	18.4%
Cc1ccc(N2C(=O)C3C4C=CC(CC4)C3C2=O)cc1Cl (configuration not stated)	2.41%
O=C(/C=C/c1ccc([N+](=O)[O-])o1)NNC(=O)c1ccc(F)cc1	-99.5% (active)
Cc1nc2ccn(Cc3cccnc3)c(=O)c2cc1C(=O)N1CCN(c2ccccc2F)CC1	10.9%
CN1C(=O)/C(=C/C=C2\SCCN2C)OC1=S	143%
Cc1cc(C)c2nc(SCC(=O)N(C)C3CCS(=O)(=O)C3)cc(C)c2c1 (configuration not stated)	25.8%
COc1cc(OC)c(C2C=C(C(=O)O)Nc3ncnn32)cc1OC (configuration not stated)	6.4%
COc1ccc(NC(=O)NCCN2CCN(c3ccc(C)cc3)CC2)c(Cl)c1	14.9%
O=S(=O)(c1ccc(F)cc1)N1CCN=C1SCc1cccc(F)c1	-18.5%

Structure (SMILES)	activity change, negative = inhibition
COc1cccc(/C=N/Nc2cc(C)nc(-c3ccccc3O)n2)c1O	-95.8% (active)
CCc1c(C)sc(NC(=O)C2c3ccccc3Oc3ccccc32)c1C(=O)OC(C)C	23.5%
NC(=O)c1ccc(NC(=O)COC(=O)C(Cc2ccccc2)NC(=O)c2ccccc2)cc1 (configuration not stated)	10.9%
O=C(c1cccnc1)N1CCN(S(=O)(=O)c2cccs2)CC1	7.09%
Cc1cccc(CSc2nc3ccncc3n2Cc2ccc(C(=O)O)cc2)c1	9.17%
CN1C(=O)CC[C@@H](S(=O)(=O)c2ccccc2)[C@@H]1c1ccccc1	9.42%
OC(COc1ccc(CN2CCSCC2)cc1)CN1CCCCC1 (configuration not stated)	0%
COc1ccc(CN(Cc2ccco2)S(=O)(=O)c2ccc(S(=O)(=O)N3CCCC3)cc2)cc1	-62% (active)
Cc1cccc(N2CCN(C(=O)Cn3ncc4c5ccccc5n(C)c4c3=O)CC2C)c1 (configuration not stated)	17.6%
Cc1ccc(N2CC(c3nnc(Cc4ccccc4Cl)o3)CC2=O)cc1 (configuration not stated)	-8.78%
CC1=C(C)CC(C(=O)NC(C)CCc2ccccc2)C(C(=O)O)C1 (configuration not stated)	16.1%
Cc1ccc(-c2nc(CS(=O)(=O)CC(=O)NCc3ccccc3Cl)c(C)o2)cc1	-14.3%
COc1cc2c(cc1NC(=O)CN1CCN(S(=O)(=O)c3ccc(F)cc3)CC1)oc1ccccc12	63.3%
COC(=O)[C@@]1(Cc2ccc(F)cc2)[C@H]2c3cc(C(=O)N4CCCC4)n(C[C@H](O)CO)c3C[C@H]2CN1C(=O)c1ccccc1	5.98%
COc1ccc(C(=O)COC(=O)CCCC(=O)Nc2cc(C(F)(F)F)ccc2Cl)cc1	-1.47%
Cc1c(C)n(Cc2ccc(Cl)cc2)c2ccc(C(=O)N3CCN(c4ccccc4F)CC3)cc12	0%
COc1ccc(/C=N/n2c(C)cc(C)cc2=O)cc1	-24.9%
CCC(C)Cn1c(O)cc2nn(-c3nc4ccccc4s3)c(=O)c-2c1C (configuration not stated)	-80.3% (active)
O=C(CCl)Nc1ccc(Sc2ccc(NC(=O)CCl)cc2)cc1	-97.1% (active)
CCCC12CN3CC(C)(CN(C1)C3c1ccccc1Cl)C2=O (configuration not stated)	1.49%
Cc1ccc2c(c1)N(C(=O)Nc1ccc(Br)cc1F)CCO2	-2.87%
